For 8 compounds, growth results are on record in PubChem BioAssay (NCI).

Among the test systems are NCI-H23 lung; NCI-H226 lung; NCI-H322M lung; HOP-62 NSCLC; NCI-H460 lung; HOP-92 NSCLC; NCI-H522 lung; A549/ATCC NSCLC; 786-0 renal; DU-145 prostate; K-562 leukemia; MALME-3M melanoma; MDA-MB-231 breast; RXF 393 renal; SF-268 CNS; SF-295 CNS; SF-539 CNS; UACC-257 melanoma; M14 melanoma; COLO 205 colon.
What all share (test): NCI-60 one-dose screen, 48 h (100 = growth as untreated, 0 = no growth, -100 = all killed)
Common to all, as to details: 10 µM unless noted

The structures appear in SMILES notation. Compounds without any hit were thinned out: in the full panel of roughly 83,000, 20% have a hit.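 Treatment: one concentration, 48 hours, 96-well format. Scoring: percent growth, with anything below 10 considered active.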 Values without a mark were called inactive. Activity calls are given as the source filed them.

`C=C1C(=O)O[C@H]2[C@H]1CC/C(COC(=O)NCc1c[nH]c3ccc(F)cc13)=C\CC[C@@]1(C)O[C@@H]21`: the growth in the assay on NCI-H23 lung is 48.4%; with NCI-H226 lung it was 4.11% (active); in the assay with NCI-H322M lung, 80.9%; in the assay with HOP-62 NSCLC it was 62.4%; in the assay with NCI-H460 lung it was 27.9%; in the assay with HOP-92 NSCLC it was -18.1% (active). The growth is -75.2% (active) with NCI-H522 lung; 54.6% with A549/ATCC NSCLC; -51.5% (active) in the assay on 786-0 renal; -62.9% (active) in the assay with DU-145 prostate; 1.89% (active) with K-562 leukemia; -68.8% (active) in the assay with MALME-3M melanoma. Also, the growth is -57.5% (active) in the assay with MDA-MB-231 breast; -88.5% (active) in the assay on RXF 393 renal; 36% in the assay with SF-268 CNS; 61.2% in the assay with SF-295 CNS; -52.6% (active) with SF-539 CNS; 14.3% with UACC-257 melanoma. The growth in the assay on M14 melanoma is -50.8% (active).
For the compound `CSc1nc2sc3cccc(Cl)c3n2c(=N)c1C#N`, the growth in the assay on NCI-H23 lung is 90.5%; with NCI-H226 lung it was 93.5%; in the assay on NCI-H322M lung it was 99.8%; in the assay with HOP-62 NSCLC, 97%; in the assay on NCI-H460 lung, 102%; with HOP-92 NSCLC, 82.4%. Further, the growth in the assay with NCI-H522 lung is 78.9%; in the assay with A549/ATCC NSCLC it was 100%; in the assay with COLO 205 colon, 56.1%; in the assay on DU-145 prostate, 105%; with K-562 leukemia, 106%; in the assay on MALME-3M melanoma it was 95.3%. Moreover, the growth in the assay with MDA-MB-231 breast is 90.1%; in the assay with RXF 393 renal it was 131%; in the assay with SF-268 CNS, 102%; in the assay with SF-295 CNS, 108%; with SF-539 CNS it was 109%; with UACC-257 melanoma, 108%. Moreover, in the assay on M14 melanoma, the growth is 102%.
Regarding `N#C/C(=C\c1ccc([N+](=O)[O-])s1)c1nc2cc(Cl)ccc2s1`, the growth is 2.73% (active) in the assay on NCI-H23 lung; -74.1% (active) in the assay on NCI-H226 lung; 99.3% with NCI-H322M lung; 12.6% in the assay with HOP-62 NSCLC; 6.38% (active) with NCI-H460 lung; -37.8% (active) in the assay on HOP-92 NSCLC. Also, the growth with NCI-H522 lung was -35.9% (active); in the assay on A549/ATCC NSCLC, 25.1%; in the assay with COLO 205 colon it was -26.6% (active); in the assay on DU-145 prostate, 57.4%; in the assay with K-562 leukemia it was 1.75% (active); with MALME-3M melanoma, -57.1% (active). Further, the growth with MDA-MB-231 breast is -47.2% (active); in the assay on RXF 393 renal it was 6.88% (active); in the assay on SF-268 CNS, 27.9%; with SF-295 CNS, 91.7%; with SF-539 CNS, -35% (active); in the assay on UACC-257 melanoma it was 55.6%. Moreover, in the assay on M14 melanoma, the growth was -78.1% (active).
As to `O=C(CCN1CCCC1)c1ccc([N+](=O)[O-])cc1`, the growth in the assay with NCI-H23 lung was 101%; in the assay with NCI-H226 lung, 99.1%; with NCI-H322M lung it was 101%; in the assay with HOP-62 NSCLC it was 98.2%; in the assay with NCI-H460 lung, 108%; in the assay on HOP-92 NSCLC, 109%. The growth was 2.13% (active) in the assay with NCI-H522 lung; 101% in the assay on A549/ATCC NSCLC; 107% with COLO 205 colon; 104% with DU-145 prostate; 100% in the assay with K-562 leukemia; 94.9% with MALME-3M melanoma. The growth is 102% with MDA-MB-231 breast; 107% in the assay with RXF 393 renal; 101% with SF-268 CNS; 97.9% in the assay with SF-295 CNS; 93.6% in the assay on SF-539 CNS; 101% in the assay with UACC-257 melanoma. Besides, the growth with M14 melanoma was 102%.
For `COc1ccc(C(=O)CSc2nc(-c3cc(OC)ccc3OC)cc(-c3ccc(Cl)cc3)c2C#N)cc1`, the growth in the assay on NCI-H23 lung was 44.1%; with NCI-H226 lung, -2.99% (active); in the assay with NCI-H322M lung it was 67.9%; with HOP-62 NSCLC, 39.9%; in the assay on NCI-H460 lung it was 25.4%; in the assay on HOP-92 NSCLC, 43.9%. Further, the growth in the assay on NCI-H522 lung is 27.6%; in the assay on A549/ATCC NSCLC, 56.5%; in the assay with 786-0 renal, 23.7%; in the assay with DU-145 prostate, 65.9%; in the assay with K-562 leukemia, 77.9%; with MALME-3M melanoma it was -6.38% (active). Besides, the growth is 33.2% in the assay with MDA-MB-231 breast; 26.5% in the assay on RXF 393 renal; 59.2% in the assay with SF-268 CNS; 18.5% in the assay on SF-295 CNS; 30.5% with SF-539 CNS; 58% with UACC-257 melanoma. The growth in the assay with M14 melanoma was 48.6%.
As for `[O-][n+]1c(Cl)cc(Cl)c2ccccc21`, the growth in the assay with NCI-H23 lung is 102%; in the assay with NCI-H226 lung, 104%; in the assay on NCI-H322M lung it was 115%; in the assay on HOP-62 NSCLC, 103%; in the assay on NCI-H460 lung, 108%; with HOP-92 NSCLC it was 89.4%. Also, the growth with NCI-H522 lung is 104%; in the assay with A549/ATCC NSCLC it was 91.9%; in the assay on COLO 205 colon, 107%; in the assay with DU-145 prostate, 113%; in the assay with K-562 leukemia it was 85.2%; with MALME-3M melanoma it was 107%. Further, the growth in the assay with MDA-MB-231 breast was 100%; in the assay on RXF 393 renal it was 153%; with SF-268 CNS it was 96.7%; with SF-295 CNS, 103%; in the assay on SF-539 CNS, 125%; in the assay on UACC-257 melanoma it was 102%. Besides, in the assay with M14 melanoma, the growth is 100%.
Take `CC(C)N1C(=O)/C(=C2\SC(=S)N(C(C)C)C2=O)SC1=S`: the growth is 94% in the assay with NCI-H23 lung; 101% in the assay with NCI-H226 lung; 94% with NCI-H322M lung; 95.5% in the assay on HOP-62 NSCLC; 101% in the assay with NCI-H460 lung; 72.3% with HOP-92 NSCLC. Also, the growth was 90.6% with NCI-H522 lung; 93.8% in the assay on A549/ATCC NSCLC; 110% in the assay on COLO 205 colon; 93.6% in the assay with DU-145 prostate; 93% in the assay with K-562 leukemia; 82.6% in the assay with MALME-3M melanoma. Also, the growth in the assay with MDA-MB-231 breast was 81%; in the assay with RXF 393 renal, 104%; with SF-268 CNS, 94.5%; in the assay on SF-295 CNS, 101%; in the assay on SF-539 CNS, 85.1%; in the assay on UACC-257 melanoma, 95.8%. Further, the growth with M14 melanoma was 95%.
With `COc1ccc(C(=O)c2cc(OC)c(OC)c(OC)c2)cc1O`, the growth was 27.7% with NCI-H23 lung; 84.6% with NCI-H226 lung; 43.7% in the assay with NCI-H322M lung; 22.7% with HOP-62 NSCLC; 2.85% (active) with NCI-H460 lung; 51.5% in the assay with HOP-92 NSCLC. Further, the growth is 12.4% in the assay on NCI-H522 lung; 17.8% in the assay with A549/ATCC NSCLC; 41.9% in the assay with COLO 205 colon; 9.94% (active) with DU-145 prostate; 8.98% (active) in the assay on K-562 leukemia; 35.2% with MALME-3M melanoma. In addition, the growth in the assay on MDA-MB-231 breast is 24.8%; with RXF 393 renal, 0.69% (active); in the assay with SF-268 CNS, 29.3%; in the assay with SF-295 CNS, -8.79% (active); with SF-539 CNS, -22.1% (active); with UACC-257 melanoma, 69.3%. The growth in the assay on M14 melanoma was -3.92% (active).
